mHTT CaM bind = disrupts binding of mutant huntingtin to calmodulin. P42858. AID 1671202. hit rate 3.6% among 190,000. AlphaScreen His-mHTT/GST-CaM binding, luminescence. inhibition, % at 15 µM;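 further: 0% = both proteins with DMSO and 100% = one protein alone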
Pf apPOL block = Pf-apPOL DNA polymerase inhibition. hit rate 0.25% among 210,000. inhibition, % at 10 µM. Recombinant Pf-apPOL, molecular beacon fluorescence, 1.5 h
Active calls of the source: *; . = no result shown; ! = not confirmed by another sample. This is one part of a sample in which hits are shown more often than they occur. No stated cut-off is given here; in the data, active means inhibition above about 50%; inactive means the rest.

SMILES | mHTT CaM bind | Pf apPOL block
Cc1ccc(C)c(-c2csc(Nc3ncccn3)n2)c1 | 2.0 | -7.1
COc1cccc(CNc2ccc3cn[nH]c3c2)c1OC | 53.7* | 9.6
CC(C)N1Cc2cc(C(=O)N3CCN(C(=O)c4ccco4)CC3)sc2C1 | -1.6 | -2.1
COc1ccc(OC)c(NC(=O)N2CCC3(CC2)Nc2ccccc2-n2cccc23)c1 | 54.1* | 8.7
CCC(=O)N1CCc2c(c(C(=O)NCc3ccc(F)cc3)nn2C)C1 | 18.4 | -6.3
O=S(=O)(NC1NN=C(c2cc(Cl)cc(Cl)c2O)N1Nc1ccccc1)c1ccccc1 (centres undefined) | . | -204.4
Nc1ncc(C2=C(Cl)C(O)C(Cl)=C(Cl)C2O)s1 (centres undefined) | 100.3* | -3.1
CN1CCCN(Cc2ccc(Br)cc2)CC1 | 0.1 | 74.7*
Cc1ccc(NC(=O)N2CCn3cccc3C2Cc2ccccc2)cc1F (centres undefined) | 4.3 | 2.7
O=C(COc1ccc2c(=O)c(-c3ccccc3)coc2c1)c1ccc(F)cc1 | -9.3 | -4.1
CC(=O)N1N=C(c2ccc(Br)cc2)CC1c1ccc(Br)cc1 (centres undefined) | 4.0 | -10.4
Cc1ccc(N2C(=O)NC3CC2(C)Oc2ccc(Br)cc23)cc1Cl (centres undefined) | 55.0* | -4.0
Fc1ccc(CN2CCc3nc(Nc4ccc5c(c4)OCO5)ncc3C2)c(F)c1 | 12.2 | -1.3
COc1ccc(/C=C/c2ccc3c(Cl)ccc(O)c3n2)cc1 | 79.0* | -3.0
CCCCC[C@H](C)N1C[C@H](COCc2ccccc2)Oc2cc(N3CC[C@@H](N(C)C)C3)ccc2S1(=O)=O | 100.2* | -33.3
COc1ccc(-c2cc(OC)c3c(C)oc(C)c3c(=O)c2)cc1 | 54.0* | 7.0
CC1CCN(C(=O)C2c3ccccc3CCN2CC(=O)Nc2cccc(Cl)c2)CC1 (centres undefined) | 59.5* | 0.0
N#Cc1c2c(c(NCCN3CCOCC3)n3c1nc1ccccc13)CCCC2 | -4.0 | -1.1
COc1ccc(NC(=O)c2c(NC(=O)CNCc3ccco3)sc3c2CCC3)cc1 | 10.8 | -1.8
CCOc1ccc(NC(=O)CSc2nnc(NC(=O)c3ccccc3C)s2)cc1 | 2.5 | 3.0
Cc1ccc(-c2nc3ccccn3c2NC(=O)CC(C)C)cc1 | 7.5 | 5.7
CCCC(=O)c1cc2c(cc1[N+](=O)[O-])OCCO2 | 1.1 | -4.9
CC(C)(C)c1ccc(NC(=O)c2ccco2)c(NC(=O)C(Cl)Cl)c1 | . | -1.3
COc1cc(OC)c2c(c1C(CCN1CCOCC1)c1ccc(N(C)C)cc1)OC(=O)CC2c1ccc(N(C)C)cc1 (centres undefined) | 99.8* | -6.4
COC(=O)c1cnc2nc(C)ccc2c1Nc1cc(Cl)ccc1C | 65.3* | 0.0
SMILES | mHTT CaM bind | Pf apPOL block
O=C1c2ccc3ccccc3c2-c2cccc3cccc1c23 | . | 23.3
COc1ccc(C2=NN(CC(=O)NCc3ccccn3)C(=O)CC2)cc1 | 25.0 | -17.3
CCOc1ccc(Nc2nc(-c3ccccc3)cs2)cc1 | 8.9 | -2.1
COC(=O)c1cnc2nc(C)ccc2c1Nc1ccc(Cl)cc1 | 62.0* | -8.1
Cc1cc(I)c(O)c(C=Nc2ccccc2O)c1 | 29.0 | -8.7
Cc1cccc(C(=O)Nc2cc(-c3ccsc3)no2)c1 | -10.1 | -3.9
COc1ccc(CCN2CC(=O)N3CCCC(C4=CC(=O)C=CC4=O)=C3C2=O)cc1OC | 21.0 | 2.1
CC1(C)CC(O)(CNCc2ccc(Cl)cc2)CCO1 (centres undefined) | -6.0 | -4.6
Cc1cc(NC(=O)C23CC4CC(C)(CC(C)(C4)C2)C3)no1 | -0.5 | -7.1
COc1ccc(Cl)cc1NS(=O)(=O)c1cc(Br)cc2c1N(C(C)=O)C(C)C2 (centres undefined) | 3.0 | -4.5
CCOc1ccc(CN(CCc2ccc3c(c2)OCO3)Cc2cc(OC)c(OC)c(OC)c2)cc1 | 11.2 | -5.1
O=[N+]([O-])c1ccc(N2CCCC2)cc1N1CCN(Cc2ccccc2)CC1 | 52.6* | -4.1
O=C1C(=O)N(Cc2ccc(F)cc2)c2ccc(Br)cc21 | 70.0* | -1.4
Cc1ccc2[nH]cc(CCN3CC(C(=O)Nc4ccc(Cl)cc4)CC3=O)c2c1 (centres undefined) | 22.1 | -0.3
COc1cc(O)c(C(CCN2CCCCC2)c2ccc3c(c2)OCO3)c(OC)c1 (centres undefined) | 33.4 | -4.9
CC(C)(C)OC(=O)N1CCC(CNS(=O)(=O)c2ccc3c(c2)OCCO3)CC1 | . | 63.3*!
CCN1CCC2(CC1)N=C(c1ccccc1)CC(c1cc(Cl)ccc1O)N2 (centres undefined) | 46.6 | -0.6
COc1cccc(CC(=O)N2CCc3c(c(-c4nc(-c5cccc(F)c5)no4)nn3C)C2)c1 | -0.4 | -2.5
CCOC1=NN(c2ccc([N+](=O)[O-])cc2)C(=O)/C1=C/c1ccc(Cl)cc1 | 34.0 | -2.4
Cn1nc(-c2nc(-c3ccccc3)no2)c2c1CCN(C(=O)c1cc(F)ccc1F)C2 | 4.4 | -0.9
CC(=O)N1N=C(c2ccccc2)CC1c1ccccc1[N+](=O)[O-] (centres undefined) | 0.0 | -34.6

Screening results deposited in PubChem by University of Kansas High Throughput Screening Laboratory.
